Screens (PubChem BioAssay)
An excerpt weighted towards active compounds, which were near 9% of everything screened.
Lamin A splicing: modulators of lamin A splicing. AID 1487. 0.01% of 200,000 active. HeLa LMNA splicing GFP/RFP minigene ratio, 48 h. Potency, µM (highest dose often 46.1 µM), without a hit: top-dose ratio change, negative = inhibition, usual class: inhibitors; active means well fitted inhibition curve with a large enough effect in the signal ratio, with a control signal flat, not every such curve was filed as active; inconclusive means small, poorly fitted or top-dose-only effect, or effect the other way, or a change in a side signal; the % refers to the signal ratio
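S3 HeLa cells stably expressing lamin A-EGFP splicing minigene plus DsRed2, 600 cells/well, 48 h compound exposure at 37C. Laser-scanning cytometry; analysed as GFP (500-530 nm)/RFP (575-640 nm) total intensity ratio; 0.5% DMSO vehicle.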
ALDH1A1 block: blocks purified human ALDH1A1 activity; Purified ALDH1A1, NADH fluorescence, propionaldehyde substrate; Potency, µM (highest dose often 75.3 µM), without a hit: top-dose activity, negative = inhibition, usual class: inhibitors; 7.3% of 220,000 active; AID 1030;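 further: plate controls were no enzyme wells and a reference inhibitor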
Target sequence (P00352 whole entry, looked up): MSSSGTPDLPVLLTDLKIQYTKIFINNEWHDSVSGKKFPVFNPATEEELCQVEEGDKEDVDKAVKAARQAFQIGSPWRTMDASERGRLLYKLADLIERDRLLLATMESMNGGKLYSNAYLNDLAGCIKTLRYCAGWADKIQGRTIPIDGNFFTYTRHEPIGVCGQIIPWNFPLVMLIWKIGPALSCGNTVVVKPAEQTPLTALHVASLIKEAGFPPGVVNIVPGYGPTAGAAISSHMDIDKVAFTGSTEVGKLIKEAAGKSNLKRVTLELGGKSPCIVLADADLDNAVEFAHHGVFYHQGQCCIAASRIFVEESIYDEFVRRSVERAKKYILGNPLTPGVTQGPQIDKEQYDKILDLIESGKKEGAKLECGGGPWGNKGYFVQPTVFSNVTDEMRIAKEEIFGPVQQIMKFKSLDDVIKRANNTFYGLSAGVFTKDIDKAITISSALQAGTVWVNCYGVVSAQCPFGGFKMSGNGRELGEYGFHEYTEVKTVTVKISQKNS
HPGD block: inhibitors of human 15-hydroxyprostaglandin dehydrogenase (HPGD); P15428; purified HPGD, NADH fluorescence kinetic, PGE2 substrate; Potency, µM, for inactives: top-dose activity change, negative = inhibition, usual class: inhibitors; 4.3% of 150,000 active; AID 894
Target sequence (P15428 whole entry, looked up): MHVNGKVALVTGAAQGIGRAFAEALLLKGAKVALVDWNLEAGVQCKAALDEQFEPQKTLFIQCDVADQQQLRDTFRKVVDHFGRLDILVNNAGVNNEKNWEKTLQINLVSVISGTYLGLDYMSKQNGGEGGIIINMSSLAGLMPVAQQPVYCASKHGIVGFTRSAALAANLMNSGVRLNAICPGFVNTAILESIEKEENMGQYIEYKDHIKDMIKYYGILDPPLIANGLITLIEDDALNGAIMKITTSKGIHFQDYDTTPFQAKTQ
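20 nM HPGD preincubated 15 min at room temperature with compound in 50 mM Tris-HCl pH 8, 0.01% Tween 20. Started with 1 mM NAD+ and 30 uM prostaglandin E2; NADH fluorescence (360/450 nm) read 5 times over 30-s intervals, last minus first.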
Luc counter: counter-screen: inhibitors of Kinase-Glo firefly luciferase. Q27757. Kinase-Glo luciferase, ATP luminescence, 8 min. Potency, µM (top dose mostly 38.3 µM), for inactives: top-dose activity change, negative = inhibition, hits mostly inhibitors. 0.28% of 200,000 active. AID 1379; active means well fitted curve in the direction sought with a large enough effect; inconclusive means small, poorly fitted or top-dose-only effect, or another doubt; inactive means no such curve, though single readings can be large; an effect the other way counts as inactive or inconclusive; further: nearly all actives have a fitted effect of over 60% in size
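Luminescence was the read-out, taken after 8-minute incubation at ambient temperature. Luciferase turned over luciferin with 10 uM ATP in imidazole pH 7.2 buffer containing KCl, MgCl2, Tween 20 and BSA.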
IMPase Li inh: cell-permeable IMPase inhibitors with lithium potentiation | CHO-M1 cells, IP1 TR-FRET (IP-One), carbachol + lithium | Potency, µM (top dose mostly 59.4 µM), without a hit: top-dose activity, negative = IMPase inhibition, actives largely listed as inhibitors | 0.35% of 210,000 active | AID 1457; active means well fitted curve in the direction sought with a large enough effect; inconclusive means small, poorly fitted or top-dose-only effect, or another doubt; inactive means no such curve, though single readings can be large; an effect the other way counts as inactive or inconclusive;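 further: IP1 builds up when IMPase is blocked and the TR-FRET signal falls; plate controls were basal vehicle for no effect and high inhibitor control for full effect; nearly all actives have a fitted effect of over 50% in size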
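Test compounds were applied to CHO-M1 cells previously cultured for 16–30 h at 2000 per well. A small lithium amount accompanied them; after 30 min at 37C, IP1 was quantified by TR-FRET.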
* = called active by the depositor; u = inconclusive; x = not tested or not shown; [ ] = remark or other dose. Unless noted, the call rests on the fitted dose curve; in most records, active means well fitted inhibition curve with a large enough effect (not every such curve was filed as active); inconclusive means small, poorly fitted or top-dose-only effect, or another doubt; inactive means no such curve, though single readings can be large or run the other way. Unless noted, on the % scale 0 is the no-effect control and ±100 the full control effect; potency means the concentration at half of the fitted maximal effect.

SMILES | Lamin A splicing | ALDH1A1 block | HPGD block | Luc counter | IMPase Li inh
N#CCCCS(=O)(=O)c1nnnn1-c1ccc(Br)cc1 | x | 20µM* | -10.3% | 0.7% | 13.8%
CC(/C=N/n1c(-c2ccco2)n[nH]c1=S)=C\c1ccccc1 | 2.2% | -4.5% | 2.51µM* | 4.1% | -9.4%
COCCCn1c(SCc2nnc(-c3ccc(OC)c(OC)c3)o2)nc2ccccc2c1=O | u | -15.3% | 20µM* | 1.0% | 14.6%
CN(C)c1ccc(N/C(N)=N/c2nc(C(F)(F)F)cc(C(F)(F)F)n2)cc1 | 20.8%[46 µM] | -4.0% | x | -3.0% | -8.1%
CC(NC(=O)COC(=O)Cc1ccsc1)C1CC2CCC1C2 (stereo not drawn) | 7.2% | -1.6% | 28.2µM* | 3.6% | -4.2%[38.3 µM]
N/C(=N\OC(=O)c1cccc([N+](=O)[O-])c1)c1ccccn1 | -12.1%[46 µM] | u | x | 12.6µM* | 0.7%
O=C(NCc1cccs1)c1nc2c(nnn2Cc2ccccc2Cl)c(=O)[nH]1 | u | -1.0% | 6.31µM* | 0.0% | 0.9%
COc1cc([C@@H]2c3cc4c(cc3[C@@H](O[C@@H]3O[C@H]5CO[C@@H](C)O[C@@H]5[C@@H](O)[C@H]3O)[C@@H]3COC(=O)[C@@H]23)OCO4)cc(OC)c1O | x | -0.7% | -10.4% | 2.4% | 13.2%
CC(C)Cc1nn2c(=O)cc(COC(=O)c3ccccc3NC(=O)C3CCCCC3)nc2s1 | -19.5%[46 µM] | x | x | x | x
CC(C)[C@H](NC(=O)c1ccco1)C(=O)OCC(=O)N1CCc2ccccc21 | 0.6% | u | -0.1% | -5.4% | -3.3%[38.3 µM]
O=C(c1ccc2c(=O)n(Cc3ccco3)c(=S)[nH]c2c1)N1CCN(Cc2ccccc2)CC1 | u | u | -5.5% | 1.2% | 4.8%[38.3 µM]
COC(=O)c1cccc(-n2c(C)cc(C=O)c2C)c1C | 1.3% | 0.631µM* | -11.4% | -5.7% | 7.7%
Cc1noc(C)c1-c1cncnc1N(C)Cc1ccco1 | 15.4% | -7.5% | x | x | 15.2%
O=C(NNc1ccc(O)cc1)c1ccc(Br)cc1 | x | 7.08µM* | x | -1.7% | 4.7%
COc1ccc(-c2cc(=O)c3c(O)cc(O[C@@H]4OC(COC5OC(C)C(O)C(O)[C@@H]5O)C(O)C(O)C4O)cc3o2)cc1 (stereo partly drawn) | x | -4.7% | 22.4µM* | -3.0% | -3.7%
CCCCC(=O)NC(Nc1nc(C2CC2)cs1)(C(=O)OCC)C(F)(F)F (stereo not drawn) | 9.8% | 2.9% | -1.0% | -5.3% | -2.9%[38.3 µM]
O=C(/C=C/c1ccccc1[N+](=O)[O-])NC1CCCC1 | x | 14.1µM* | x | 0.8% | 4.8%
COc1ccc(NC(=S)NCCN2CCC(C)CC2)cc1Cl | x | 4.2% | x | 1.3% | -5.5%
COc1cc(-c2nnc(SCc3cc(=O)oc4cc(O)c(O)cc34)o2)cc(OC)c1OC | u | u | 7.94µM* | -4.8% | 32.5%[38.3 µM]
CN(Cc1cnn(C)c1)C(=O)c1sc2cccc(Cl)c2c1Cl | u | u | 28.2µM* | -3.0% | -15.0%[38.3 µM]
CCCSc1nnc2[nH]c(=O)cc(N)n12 | -14.8% | 5.4% | -7.7% | 2.0% | 13.7%
CC(=O)N1CCN(c2ccc(NC(=S)NC(=O)COc3ccc(C(C)(C)C)cc3)cc2)CC1 | u | 18.9µM* | -9.9% | 1.0% | 14.9%
CCOC(=O)C1=C(Cc2ccc(Cl)cc2)C(=O)c2ccccc2C1=O | u | u | 3.55µM* | -8.6% | 28.4%[38.3 µM]
CCOC(=O)C1(CCOC)CCN(C2C3CC4CC(C3)CC2C4)CC1 (stereo not drawn) | x | 10.3% | x | x | 3.0%
COc1ccc(-n2nnnc2SCC(=O)N2CCN(C(=O)c3ccco3)CC2)cc1OC | x | 31.6µM* | x | -1.1% | -0.4%
SMILES | Lamin A splicing | ALDH1A1 block | HPGD block | Luc counter | IMPase Li inh
O=C(COc1cccc2c1CCN(Cc1ccc(Cl)cc1)C2=O)N1CCOCC1 | x | 6.7% | x | -0.2% | 5.0%
S=C(N=Nc1ccccc1)NNc1ccccc1 | -6.5% | 11.2µM* | u | -7.0% | 2.6%
COc1ccccc1C(=O)NC1CCN(C(=S)NCCc2ccccc2)CC1 | 6.1%[46 µM] | 5.6% | x | -3.3% | -0.1%
O=C(COC(=O)c1cccc(S(=O)(=O)NCc2ccccc2)c1)c1ccccc1 | u | -11.0% | 20µM* | 3.4% | 15.5%
COc1ccc(CN2CCNC(=O)C2CC(=O)NCCCn2cccn2)c(OC)c1 (stereo not drawn) | 13.0%[46 µM] | 1.9% | x | 1.1% | -1.8%
CC(=O)Nc1ccc(C2=NN(C)C(=NCc3ccccc3)SC2)cc1 | 4.9%[46 µM] | 2.82µM* | x | -0.2% | 34.6%
CCCn1c2ccccc2c2nnc(SCC(=O)Nc3ncccn3)nc21 | -1.9% | 7.08µM* | -37.7% | -8.1% | 26.5%[38.3 µM]
Cc1cc(C)c2oc(-c3ccc(C)c(NC(=S)NC(=O)/C=C/c4ccco4)c3)nc2c1 | -4.1% | -7.5% | -14.7% | 7.2% | 1.4%
COCCNC(=O)CSc1ncnc2sccc12 | 11.0% | -2.9% | 17.8µM* | 0.2% | -16.7%[38.3 µM]
Cc1ccc(/C=C2/NC(=O)N(Cc3ccccc3)C2=O)s1 | u | u | -20.1% | -1.9% | 0.0%[38.3 µM]
CC(Sc1nnc(-c2ccccc2)c(-c2ccccc2)n1)C(=O)N1CCc2ccccc21 (stereo not drawn) | -22.5% | 7.08µM* | x | x | x
Cc1noc(NS(=O)(=O)c2ccc(NC(=O)CSc3n[nH]c(-c4ccccc4)n3)cc2)c1C | 2.1% | -12.8% | 4.47µM* | 1.7% | 6.1%[38.3 µM]
COC(=O)C/C=C\[C@@H](C)[C@@H](/C=N\O[C@@H](C)CN1CCCCc2nc(C)c(C)cc21)NS(=O)(=O)c1ccc(C)cc1 | x | 13.1%[13.5 µM] | x | x | x
CCOc1ccc(N2C(=O)CC(NCCc3c[nH]c4ccccc34)C2=O)cc1 (stereo not drawn) | x | 11.2µM* | x | -0.8% | 5.8%
CC1CN(c2oc(-c3cccs3)nc2C#N)CC(C)O1 (stereo not drawn) | -6.2% | u | u | -0.7% | -28.9%[38.3 µM]
O=[N+]([O-])C(/C=C(\Cl)[N+](=O)[O-])=C(N1CCCCC1)N1CCCCC1 | x | 14.1µM* | x | -0.6% | 0.8%
O=C(c1ccc(Cc2nc3ccccc3[nH]2)cc1)N1CCCCC1 | x | -7.2% | 15.8µM* | -2.9% | x
Cc1ccc(C)c(NC(=O)C(c2ccccc2)N2CCOCC2)c1 (stereo not drawn) | x | 15.8µM* | x | 7.7% | 10.6%
COc1cccc(C(=O)NC(=S)Nn2cnnc2)c1OC | -9.5%[46 µM] | 7.94µM* | x | 1.5% | -4.6%
Cc1ccc(C)c(NC(=O)CSc2nc(-c3ccccc3)c(C#N)c(=O)[nH]2)c1 | -11.5%[46 µM] | x | x | x | x
COC(=O)c1c(N2C(=O)CCC2=O)sc2c1CCCC2 | -17.7% | u | -5.4% | -2.5% | -5.5%[38.3 µM]
COc1cccc(C(=O)Nc2cccc(-c3cn4ccsc4n3)c2)c1OC | -20.6%[46 µM] | x | x | x | x
CC1(C)CC(=O)C2=C(C1)OC(N)=C(C#N)C2c1ccsc1 (stereo not drawn) | -6.5% | 25.1µM* | -10.0% | -2.8% | 8.7%
C=CCn1c(COc2ccc(Cl)cc2)nnc1SCC(=O)N/N=C/c1ccccc1 | 12.6% | -2.1% | -0.5% | -1.8% | 2.4%[38.3 µM]
CC1(C)C2CC[C@@]1(C)C(=O)C2 | x | 3.3% | -2.4% | -2.3% | 21.0%
